Measurements published in PubChem BioAssay AID504332 (National Center for Advancing Translational Sciences (NCATS), 2011).
About 31,000 (8.9%) of roughly 350,000 compounds were called active. Inconclusive results (about 15%) are left out. Calls come from the whole dose curve; as a rule, active = well fitted inhibition curve with a large enough effect; inconclusive = small, poorly fitted or top-dose-only effect; inactive = no such curve, though single readings can be large or run the other way. This excerpt belongs to a sample that is enriched for actives.

Biological target: Histone-lysine N-methyltransferase EHMT2 (Homo sapiens) (UniProt Q96KQ7)
Sequence (Q96KQ7 913-1193 limits assumed): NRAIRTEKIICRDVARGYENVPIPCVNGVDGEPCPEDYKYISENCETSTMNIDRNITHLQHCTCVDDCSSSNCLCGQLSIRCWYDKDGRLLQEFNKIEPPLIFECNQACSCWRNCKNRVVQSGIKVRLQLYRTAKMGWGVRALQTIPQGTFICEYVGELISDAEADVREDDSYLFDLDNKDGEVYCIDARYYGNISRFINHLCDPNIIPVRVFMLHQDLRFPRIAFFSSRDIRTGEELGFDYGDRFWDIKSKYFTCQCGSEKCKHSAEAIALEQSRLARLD
Experiment: qHTS Assay for Inhibitors of Histone Lysine Methyltransferase G9a; note: nearly all actives have a fitted effect of over 75% in size
Settings: G9a H3K9 monomethylation, AlphaScreen, 2 h; series mostly up to 59 µM; activity, negative = inhibition: at the top concentration
From the text: Methylated lysines, on the N-terminal tails of histone proteins serve as epigenetic markers to recruit factors that can then modify local chromatin structure to lead to functional consequences. G9a and other members of the SUV39 family of the SET domain-containing superfamily of histone lysine methyltransferases (HMT) have been identified to specifically methylate Lys9 of histone H3 (H3K9). G9a catalyzes the mono- and di-methylation of H3K9 in mammalian euchromatic regions, where the resulting H3K9me2 is indicative of transcriptional repression. […] The inhibition of G9a will result in transcriptional activation and work synergistically with DNA methyltransferase and histone deacetylase inhibitors, to kill cancer cells. This qHTS assay for identification of G9a inhibitors is a chemiluminescence based AlphaScreen (PerkinElmer). Methylation of biotinylated-histone peptide is measured through specific antibody-based detection, in conjunction with streptavidin-coated donor and anti-IgG antibody-coated acceptor beads. The method is particularly well suited for detection of inhibitors acting by the desired histone peptide competitive mechanism and is applicable to testing other HMTs. Although AlphaScreen has significant advantages with its utility in a variety of epigenetic target assays, the primary screening data provided in this deposition should be used with caution due to the prevalence of screening artifacts. An AlphaScreen counterscreen is highly recommended to be run against any putative actives to eliminate non specific artifacts. Alternatively, one can use other AlphaScreen assays in PubChem to filter out promiscuous hits. Quinn et al. A chemiluminescence-based method for identification of histone lysine methyltransferase inhibitors. Mol Biosyst 6(5): 782-8. 2010. PMID: 20567762 [2] Baell,Holloway. New substructure filters for removal of pan assay interference compounds (PAINS) from screening libraries and for their exclusion in bioassays. J Med Chem. 53(7):2719-40. 2010. PMID: 20131845 NIH Molecular Libraries Probe Production Network [MLPCN] NIH Chemical Genomics Center [NCGC] Structural Genomics Consortium (SGC) NIH Grant: 5U54 MH084681-02
To each well of a 1,536w plate, 2ul of HMT enzyme (final 20nM) were added, using a nanoliter dispenser. The G9a- and GLP-inhibitor BIX-01294 (CID: 25150857) are used as an intraplate control, with a 16-point titration in duplicate. A Kalypsys pin-tool transferred 23nl of library compound solution in DMSO to each well. Following a 15 min incubation of enzyme with compounds at room temperature, 1ul mixture of b-H3K9 peptide substrate (final 500nM) and SAM cofactor (final 20uM) were added. Reactions were allowed to proceed at room temperature for 2 hours. Methylated b-H3K9 peptide product was detected with 0.5 ug/mL rabbit polyclonal anti-monomethyl histone H3K9 antibody (Abcam Inc., Cambridge, MA) and 20 ug/mL each streptavidin-coated donor and anti-rabbit IgG acceptor AlphaScreen beads. Antibody and beads were added in a 1ul dispense, for a final volume of 4ul, and plates were incubated, protected from the light, for 10 min at room temperature. Microplates were then read on an EnVision multilabel plate reader using the 1,536 plate HTS AlphaScreen aperture (excitation time 80 ms, measurement time 240 ms).
% is set by controls: 0 for no effect and ±100 for the full control effect; potency is the fitted concentration of half-maximal effect.

Compound	Potency	activity, negative = inhibition
CCC(=O)Nc1ccc2nc(C)n(Cc3ccccc3Cl)c(=O)c2c1	–	6.34% (inactive)
CCC1CCCCN1Cc1c(O)ccc2c(=O)c(Oc3ccccc3Cl)c(C(F)(F)F)oc12 (configuration not stated)	–	0.282% (inactive)
CCOc1ccc(N(CC)C(=O)c2cc3c(=O)oc4ccccc4c3s2)cc1	–	10.3% (inactive)
CCOc1ccccc1CNCc1c(C(=O)O)c(C)n(Cc2ccc(C)cc2)c1C	–	-1.87% (inactive)
NS(=O)(=O)c1cc(C(=O)OCC(=O)NNC(=O)c2ccccc2)ccc1Cl	–	10.6% (inactive)
Cc1cc(-c2cccs2)nc(-n2cccc2)n1	–	151% (inactive)
Oc1c(C(c2ccccc2Cl)N2CCOCC2)sc2nc(-c3ccco3)nn12 (configuration not stated)	–	-31.5% (inactive)
O=C(NCCc1ccccc1)c1ccc2c(c1)N(Cc1ccc(F)cc1)C(=O)c1ccccc1S2(=O)=O	–	-0.301% (inactive)
CCN(CC(=O)NCc1ccc(Cl)cc1)C(=O)CSc1ccccc1	–	-1.68% [at 12.7 µM] (inactive)
CCCC1OC23CCCCC2C(C#N)(C#N)C1(C#N)C(=N)O3 (configuration not stated)	17.8 µM (active)	–
Cc1ccc2oc(C(=O)N3CCN(C)C[C@@H]3C(C)C)c(C)c2c1	–	45.1% [at 102 µM] (inactive)
CNc1ccc(SC#N)cc1	44.7 µM (active)	–
CC1CN(C(=O)N2CCC(C(=O)NCc3ccco3)CC2)c2cc(Cl)ccc2O1 (configuration not stated)	–	-27.9% (inactive)
O=C(Nc1nnc(C2CC2)s1)c1cc(Cl)sc1Cl	–	-5.4% [at 102 µM] (inactive)
COc1ccc(CCNC(=O)CCc2ccccc2O)cc1OC	–	7.03% [at 0.501 µM] (inactive)
CCCCCCn1c(CN2CCCC(C)C2)nc2c1c(=O)n(C)c(=O)n2C (configuration not stated)	–	-8.22% (inactive)
COc1cc(CN2CC(C)CC(C)C2)cc([N+](=O)[O-])c1O (configuration not stated)	–	-17.7% (inactive)
COc1ccc(C(=O)NCc2nnc(SCCOc3ccccc3)n2C)cc1	–	13.9% [at 12.7 µM] (inactive)
CN(CC(=O)Nc1ccc(Cl)cc1)C(=O)c1ccc(COc2ccccc2)cc1	–	18.8% (inactive)
Cc1cccc(N(Cc2ccccc2)C(=O)c2cc(S(=O)(=O)N3CCOCC3)ccc2F)c1	–	-26.9% [at 102 µM] (inactive)
O=C(CCCl)Nc1ccc(S(=O)(=O)NCc2ccco2)cc1	–	-13% (inactive)
CC(=O)N(Cc1cc(=O)[nH]c2ccccc12)c1ccc(C)cc1C	31.6 µM (active)	–
Cc1ccc(NS(=O)(=O)c2ccc(N/N=C/c3ccccc3OCC(=O)O)c([N+](=O)[O-])c2)c(C)c1	–	-115% (inactive)

Compound	Potency	activity, negative = inhibition
O=C1CN(C(=O)COC(=O)C2CC(=O)N(Cc3ccco3)C2)c2ccccc2N1 (configuration not stated)	50.1 µM (active)	–
CC(=O)Nc1cc(C(=O)O)ccc1S(=O)(=O)c1ccc(Cl)cc1	50.1 µM (active)	–
COc1ccc(NS(=O)(=O)c2cc(NC(=O)COc3ccccc3F)ccc2OC)cc1	–	30.6% [at 12.7 µM] (inactive)
CC(C)Cn1c(=O)c2ccccc2n2c(CCC(=O)N3CCN(c4cccc(Cl)c4)CC3)nnc12	–	7.95% (inactive)
O=C(NCCc1ccc(F)cc1)c1ccc2nccnc2c1	–	-12.4% [at 12.7 µM] (inactive)
COc1cccc(CNC(=O)Cn2ncn3c(cc4ccccc43)c2=O)c1	–	-27.7% (inactive)
O=C(C1CCC1)N1CCN(S(=O)(=O)c2ccc([N+](=O)[O-])cc2)CC1	–	-3.47% [at 12.7 µM] (inactive)
C=CCn1c(SCc2csc(C)n2)nc2scc(-c3ccc(C)o3)c2c1=O	10 µM (active)	–
CCOc1ccc(S(=O)(=O)N2CCN(C(=S)NCC3CCCO3)CC2)cc1 (configuration not stated)	–	-5.51% [at 102 µM] (inactive)
CC(=O)NCCC(=O)Nc1cc(S(=O)(=O)N2CCOCC2)ccc1N1CCOCC1	–	-0.39% [at 102 µM] (inactive)
O=C(CSc1nc2ccccc2s1)Nc1ccc(C(=O)O)cc1	–	-6.27% (inactive)
CC(C)n1ncc2c(C(=O)NCc3ccccc3CN(C)C)cc(C3CC3)nc21	–	-9.59% (inactive)
NC(=O)c1ccsc1NC(=O)COC(=O)Cc1n[nH]c(=O)c2ccccc12	–	1.16% [at 0.501 µM] (inactive)
CC(Nc1nc(C(F)(F)F)nc2ccccc12)c1cccs1 (configuration not stated)	–	94.6% [at 102 µM] (inactive)
Cc1ccc(S(=O)(=O)NCCN2CCOCC2)cc1C	–	-19.4% [at 12.7 µM] (inactive)
CCc1cccc2c(C=C(C#N)C#N)cn(CC(=O)N3CCCCC3)c12	44.7 µM (active)	–
CCC1Nc2ncnc(N3CCN(c4ccccc4)CC3)c2N(Cc2ccc(Cl)cc2)C1=O (configuration not stated)	–	3.93% [at 2.33 µM] (inactive)
Fc1ccc(Nc2nnns2)cc1	10 µM (active)	–
COc1ccc(CCNC(=O)Cn2c(=O)cc(C(F)(F)F)c3c(C)nn(C)c32)c(OC)c1	–	2.52% (inactive)
CCCCC(=O)Nc1ccc(C(=O)NCCCn2ccnc2)cc1	12.6 µM (active)	–
COc1ccc2[nH]c3ccc(OC)cc3c2c1	50.1 µM (active)	–
CN(C)c1ccnc2sc3c(=O)n(Cc4ccccc4)cnc3c12	–	26.4% [at 0.501 µM] (inactive)
O=C(O)CCC(=O)NCc1ccc(C(=O)O)cc1	–	-34% [at 102 µM] (inactive)

Compound	Potency	activity, negative = inhibition
CN(c1ccccc1)S(=O)(=O)c1cccc(NC(=O)Cc2ccc(Cl)cc2)c1	–	-10.8% [at 12.7 µM] (inactive)
N#Cc1ccccc1-n1c(N)c(C(=O)N2CCCC2)sc1=S	–	19.8% [at 0.501 µM] (inactive)
CCN1C(=O)[C@H]2[C@@H](c3ccc(C)cc3)N3C(=O)N(c4cccc(Br)c4)C(=O)[C@@]3(CC)[C@H]2C1=O	–	-0.448% [at 2.33 µM] (inactive)
CC(=O)c1cccc(NC(=O)CSc2nc3c(c(=O)[nH]2)CCC3)c1	–	-8.01% (inactive)
NC(=O)C1CCN(C(=O)c2ccc(F)c(S(=O)(=O)N3CCOCC3)c2)CC1	–	2.82% [at 2.33 µM] (inactive)
Cc1ccc(NC(=O)c2cc(-c3ccc(C)o3)nc3ccccc23)nc1	2.24 µM (active)	–
CCn1cc(NC(=O)Nc2ccc(OC)c(OC)c2)c(C(N)=O)n1	25.1 µM (active)	–
CN1C=CC=C/C1=C1\SC(=S)N(Cc2ccccc2)C1=O	20 µM (active)	–
CCOC(=O)c1cc(-c2ccccc2C)n(Cc2cc(C)no2)n1	–	-5.1% [at 0.501 µM] (inactive)
Cc1ccccc1N1C(=O)C2ON(c3ccccc3)C(c3ccncc3)C2C1=O (configuration not stated)	44.7 µM (active)	–
Cc1cc(Oc2ccc(Cl)cc2)nc(SCC(=O)c2ccccc2)n1	–	16.6% (inactive)
Cc1ccc(-n2nc(CO)c(C(=O)NCCc3ccccc3)n2)cc1	–	7.14% (inactive)
CSc1nn(Cc2cccc(C)c2)c(N)c1S(=O)(=O)c1ccccc1	–	-1.54% (inactive)
CCn1c(=O)cc(OCC(=O)Nc2cc(Cl)c(OC)cc2OC)c2ccccc21	–	-14.6% (inactive)
O=C(O)c1cccc(S(=O)(=O)Nc2ccc(O)cc2Sc2nc3ccccc3s2)c1	7.94 µM (active)	–
COC(=O)c1oc2ccc(Br)cc2c1NC(C)=O	–	3.67% (inactive)
CCc1ccc(C(=O)N2CCN(S(=O)(=O)c3sc(C(=O)O)c(C)c3C(=O)O)CC2)cc1	–	10.3% [at 2.33 µM] (inactive)
CN(C)CCCN(C(=O)COc1ccccc1)c1nc2c(Cl)cccc2s1	31.6 µM (active)	–
Cc1ccsc1C(=O)NCCc1ccco1	–	-0.499% [at 12.7 µM] (inactive)
COc1ccc(C(=O)NC(=S)NNC(=O)CCc2ccccc2)cc1	–	28.9% [at 0.0925 µM] (inactive)
CCOC(=O)C1CCCN(C(=O)Cn2ncc3c(C)n(Cc4ccc(F)cc4)c(C)c3c2=O)C1 (configuration not stated)	–	13% (inactive)
